The results in this text go back to PubChem BioAssay (NCATS).

Where “and” joins values, the source holds several entries; their conditions need not be identical. Equal entries are not always repeated. Records with an inconclusive call do not appear. A call without a number means that no potency is given here. Calls of active or inactive are those of the source. Calls follow the shape of the full dose curve.
Potency is read from the fitted curve at half-maximal effect.

The nature of one assay: Cytotoxicity counterscreen for inhibitors of SARS-CoV-2 cell entry (AID 1645845). Also: nearly all actives have a fitted effect of over 50% in size. The conditions noted are these: cell viability (SARS-CoV-2 entry assay cells); series mostly up to 57.1 µM; activity change, negative = cytotoxicity: at the top concentration. The procedure, abridged: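 Counterscreen run in the same HEK293-ACE2 line as the pseudotyped-particle entry assay, without particles. Viability after 48 h at 37 C was read as ATP luminescence, scaled between cell-containing and cell-free wells.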
On to `C[C@H]1O[C@H](O[C@H]2[C@H](O)[C@@H](O)[C@@H](O[C@H]3[C@H](O)[C@@H](O)[C@H](O)O[C@@H]3CO)O[C@@H]2CO)[C@H](O)[C@@H](O)[C@@H]1N[C@H]1C=C(CO)[C@@H](O)[C@H](O)[C@H]1O`, for which the “activity change, negative = cytotoxicity” value is -1.82% (inactive).
Turning to `CCn1cc(C(=O)O)c(=O)c2ccc(C)nc21`, the call was inactive.
In the case of `NC(=O)c1cn(Cc2c(F)cccc2F)nn1`, the outcome was inactive.
Consider `CC[C@H](C)C(=O)O[C@H]1C[C@@H](C)C=C2C=C[C@H](C)[C@H](CC[C@@H]3C[C@@H](O)CC(=O)O3)[C@H]21`, for which the Potency entry is “inactive”.
Consider `CCN(C)C(=O)Oc1cccc([C@H](C)N(C)C)c1`, for which the “activity change, negative = cytotoxicity” value is -6.69% (inactive).
For the molecule `NNCCc1ccccc1`, the outcome was inactive.
For `CCCCCOC(=O)Nc1nc(=O)n([C@@H]2O[C@H](C)[C@@H](O)[C@H]2O)cc1F`, the Potency entry is “inactive”.
For `CCCCS(=O)(=O)N[C@@H](Cc1ccc(OCCCCC2CCNCC2)cc1)C(=O)O`, the “activity change, negative = cytotoxicity” value was -6.26% (inactive).
Take `NCCCC(O)(P(=O)(O)O)P(=O)(O)O`: the Potency result is “inactive”.
`O=C1CCC(N2C(=O)c3ccccc3C2=O)C(=O)N1` (stereo not drawn): the Potency result was “inactive”.
In the case of `O=C1c2cccc3c2[C@H](CCC3)CN1[C@@H]1CN2CCC1CC2`, the result was inactive.
With `C[N+]1(C)CCC(OC(=O)C(O)(c2ccccc2)C2CCCC2)C1` (stereo not drawn), the molecule was called inactive.
`CC(C)(O)c1ccccc1CC[C@@H](SCC1(CC(=O)O)CC1)c1cccc(/C=C/c2ccc3ccc(Cl)cc3n2)c1`: the “activity change, negative = cytotoxicity” value was 2.58% (inactive).
With `CCOc1ccccc1OCCN[C@H](C)Cc1ccc(OC)c(S(N)(=O)=O)c1`, the outcome was inactive.
For `O=C(O)CCCc1ccccc1`, the “activity change, negative = cytotoxicity” value was -4.98% (inactive).
As for `CC(C)Nc1cccnc1N1CCN(C(=O)c2cc3cc(NS(C)(=O)=O)ccc3[nH]2)CC1`, the molecule was called inactive.
For the molecule `COc1cc2nc(N3CCN(C(=O)C4CCCO4)CC3)nc(N)c2cc1OC` (stereo not drawn), the “activity change, negative = cytotoxicity” value was 0.671% (inactive).
For the molecule `CN1CCC(=C2c3ccccc3C=Cc3ccccc32)CC1`, the Potency result was “inactive”.
For the molecule `CN(C)CCOC(C)(c1ccccc1)c1ccccn1` (stereo not drawn), the “activity change, negative = cytotoxicity” value is 4.83% (inactive).
As to `CC(=O)CCCCn1c(=O)c2c(ncn2C)n(C)c1=O`, the “activity change, negative = cytotoxicity” value is -0.425% (inactive).
Regarding `Nc1cccc2c1CN(C1CCC(=O)NC1=O)C2=O` (stereo not drawn), the result was inactive.
On to `Cc1cccc(C)c1OCC(C)N` (stereo not drawn), for which the “activity change, negative = cytotoxicity” value was -13.6% (inactive).
As to `Cc1ccc(C(=O)c2cc(O)c(O)c([N+](=O)[O-])c2)cc1`, the Potency entry was “inactive”.
In the case of `Cc1ccc(-n2nc(C(C)(C)C)cc2NC(=O)Nc2ccc(OCCN3CCOCC3)c3ccccc23)cc1`, the call was inactive.
As for `COc1ccc([C@@H]2Sc3ccccc3N(CCN(C)C)C(=O)[C@@H]2OC(C)=O)cc1`, the Potency entry is “inactive”.
On the same count and under the same terms, then `O=C1[C@H](CC[C@H](O)c2ccc(F)cc2)[C@@H](c2ccc(O)cc2)N1c1ccc(F)cc1`, with “inactive”; and `Nc1nc(=S)c2[nH]cnc2[nH]1`, with 7.94 µM (active).
Take `O=c1n(CCCN2CCN(c3cccc(Cl)c3)CC2)nc2ccccn12`: the result was inactive.
For the molecule `CCCN(CCC)CCc1cccc2c1CC(=O)N2`, the result was inactive.
As for `COC(=O)[C@H]1[C@H]2C[C@@H]3c4[nH]c5cc(OC)ccc5c4CCN3C[C@H]2C[C@@H](OC(=O)c2cc(OC)c(OC)c(OC)c2)[C@@H]1OC`, the “activity change, negative = cytotoxicity” value was 2.88% (inactive).
In the case of `Cc1cc(C)cc(OCC2CNC(=O)O2)c1` (stereo not drawn), the call was inactive.
On to `OCCN1C[C@H](O)[C@@H](O)[C@H](O)[C@H]1CO`, for which the Potency entry was “inactive”.
On to `COc1c(C)c2c(c(O)c1C/C=C(\C)CCC(=O)OCCN1CCOCC1)C(=O)OC2`, for which the Potency entry was “inactive”.
Take `CNS(=O)(=O)Cc1ccc2[nH]cc(CCN(C)C)c2c1`: the result was inactive.
As to `CCOC(=O)[C@H](CCc1ccccc1)N[C@@H](C)C(=O)N1[C@H](C(=O)O)C[C@@H]2CCC[C@@H]21`, the Potency entry was “inactive”.
Turning to `COc1ccccc1OCCNCC(O)COc1cccc2[nH]c3ccccc3c12` (stereo not drawn), the “activity change, negative = cytotoxicity” value is 4.56% (inactive).
For `O=C(NCCN1CCOCC1)c1ccc(Cl)cc1`, the “activity change, negative = cytotoxicity” value was 3.88% (inactive).
On to `CC(C)[N+](C)(CCOC(=O)C1c2ccccc2Oc2ccccc21)C(C)C`, for which the outcome was inactive.
With `COc1ccc(OC)c(C(O)CNC(=O)CN)c1` (stereo not drawn), the “activity change, negative = cytotoxicity” value was 2.67% (inactive).

The nature of a further assay: Primary qHTS to identify inhibitors of SARS-CoV-2 cell entry (AID 1645846). Also: nearly all actives have a fitted effect of over 45% in size. The conditions noted are these: SARS-CoV-2 pseudovirus cell entry assay, luminescence; activity change, negative = inhibition: at 57.1 µM (top of the series) unless noted; series mostly up to 57.1 µM. The procedure, abridged: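 Luminescence readout (Bright-Glo luciferase) 48 h after pseudoparticle addition. HEK293-ACE2 cells, 1500/well; compound pre-incubation 1 h; Normalized to spike PP and bald PP.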
With `C[C@H]1O[C@H](O[C@H]2[C@H](O)[C@@H](O)[C@@H](O[C@H]3[C@H](O)[C@@H](O)[C@H](O)O[C@@H]3CO)O[C@@H]2CO)[C@H](O)[C@@H](O)[C@@H]1N[C@H]1C=C(CO)[C@@H](O)[C@H](O)[C@H]1O`, the outcome was inactive.
Take `CCn1cc(C(=O)O)c(=O)c2ccc(C)nc21`: the call was inactive.
Regarding `NC(=O)c1cn(Cc2c(F)cccc2F)nn1`, the call was inactive.
As for `CC[C@H](C)C(=O)O[C@H]1C[C@@H](C)C=C2C=C[C@H](C)[C@H](CC[C@@H]3C[C@@H](O)CC(=O)O3)[C@H]21`, the Potency entry was “inactive”.
Take `CCN(C)C(=O)Oc1cccc([C@H](C)N(C)C)c1`: the outcome was inactive.
On to `NNCCc1ccccc1`, for which the molecule was called inactive.
Turning to `CCCCCOC(=O)Nc1nc(=O)n([C@@H]2O[C@H](C)[C@@H](O)[C@H]2O)cc1F`, the Potency result was “inactive”.
`CCCCS(=O)(=O)N[C@@H](Cc1ccc(OCCCCC2CCNCC2)cc1)C(=O)O`: the molecule was called inactive.
On to `NCCCC(O)(P(=O)(O)O)P(=O)(O)O`, for which the activity change, negative = inhibition was -4.6% and -17.5%.
With `O=C1CCC(N2C(=O)c3ccccc3C2=O)C(=O)N1` (stereo not drawn), the activity change, negative = inhibition was -0.562% and -0.309%.
Consider `O=C1c2cccc3c2[C@H](CCC3)CN1[C@@H]1CN2CCC1CC2`, for which the molecule was classed as inactive.
On to `C[N+]1(C)CCC(OC(=O)C(O)(c2ccccc2)C2CCCC2)C1` (stereo not drawn), for which the outcome was inactive.
`CC(C)(O)c1ccccc1CC[C@@H](SCC1(CC(=O)O)CC1)c1cccc(/C=C/c2ccc3ccc(Cl)cc3n2)c1`: the result was inactive.
Consider `CCOc1ccccc1OCCN[C@H](C)Cc1ccc(OC)c(S(N)(=O)=O)c1`, for which the activity change, negative = inhibition is -21.5%.
As for `O=C(O)CCCc1ccccc1`, the molecule was classed as inactive.
Turning to `CC(C)Nc1cccnc1N1CCN(C(=O)c2cc3cc(NS(C)(=O)=O)ccc3[nH]2)CC1`, the molecule was called inactive.
Take `COc1cc2nc(N3CCN(C(=O)C4CCCO4)CC3)nc(N)c2cc1OC` (stereo not drawn): the activity change, negative = inhibition is -6.28%.
As to `CN1CCC(=C2c3ccccc3C=Cc3ccccc32)CC1`, the activity change, negative = inhibition was -24.8%.
Consider `CN(C)CCOC(C)(c1ccccc1)c1ccccn1` (stereo not drawn), for which the activity change, negative = inhibition was 2.27%.
For `CC(=O)CCCCn1c(=O)c2c(ncn2C)n(C)c1=O`, the molecule was classed as inactive.
The same measure, in the same setting: then `Nc1cccc2c1CN(C1CCC(=O)NC1=O)C2=O` (stereo not drawn), with “inactive”.
As for `Cc1cccc(C)c1OCC(C)N` (stereo not drawn), the activity change, negative = inhibition was -0.301%.
In the case of `Cc1ccc(C(=O)c2cc(O)c(O)c([N+](=O)[O-])c2)cc1`, the activity change, negative = inhibition was -19.3%.
On to `Cc1ccc(-n2nc(C(C)(C)C)cc2NC(=O)Nc2ccc(OCCN3CCOCC3)c3ccccc23)cc1`, for which the activity change, negative = inhibition is -13.7%.
Turning to `COc1ccc([C@@H]2Sc3ccccc3N(CCN(C)C)C(=O)[C@@H]2OC(C)=O)cc1`, the activity change, negative = inhibition was -17.1% and -9.97%.
For the molecule `O=C1[C@H](CC[C@H](O)c2ccc(F)cc2)[C@@H](c2ccc(O)cc2)N1c1ccc(F)cc1`, the activity change, negative = inhibition is 1.63% and -17.2%.
`Nc1nc(=S)c2[nH]cnc2[nH]1`: the Potency is 14.1 µM (active).
Turning to `O=c1n(CCCN2CCN(c3cccc(Cl)c3)CC2)nc2ccccn12`, the activity change, negative = inhibition was -23.8%.
`CCCN(CCC)CCc1cccc2c1CC(=O)N2`: the molecule was called inactive.
Turning to `COC(=O)[C@H]1[C@H]2C[C@@H]3c4[nH]c5cc(OC)ccc5c4CCN3C[C@H]2C[C@@H](OC(=O)c2cc(OC)c(OC)c(OC)c2)[C@@H]1OC`, the activity change, negative = inhibition was -18.9%.
Take `Cc1cc(C)cc(OCC2CNC(=O)O2)c1` (stereo not drawn): the result was inactive.
As to `OCCN1C[C@H](O)[C@@H](O)[C@H](O)[C@H]1CO`, the activity change, negative = inhibition was -28.6% and -30.5%.
`COc1c(C)c2c(c(O)c1C/C=C(\C)CCC(=O)OCCN1CCOCC1)C(=O)OC2`: the activity change, negative = inhibition is -45.8%.
In the case of `CNS(=O)(=O)Cc1ccc2[nH]cc(CCN(C)C)c2c1`, the molecule was classed as inactive.
On to `CCOC(=O)[C@H](CCc1ccccc1)N[C@@H](C)C(=O)N1[C@H](C(=O)O)C[C@@H]2CCC[C@@H]21`, for which the Potency entry was “inactive”.
In the case of `COc1ccccc1OCCNCC(O)COc1cccc2[nH]c3ccccc3c12` (stereo not drawn), the Potency is 22.4 µM (active).
As to `O=C(NCCN1CCOCC1)c1ccc(Cl)cc1`, the molecule was classed as inactive.
Consider `CC(C)[N+](C)(CCOC(=O)C1c2ccccc2Oc2ccccc21)C(C)C`, for which the activity change, negative = inhibition was 2.34%.
As for `COc1ccc(OC)c(C(O)CNC(=O)CN)c1` (stereo not drawn), the activity change, negative = inhibition was -24%.
